Bioassay records as filed in PubChem BioAssay.
Shn3 3UTR inh: Schnurri-3 reporter inhibition in Clone20 osteoblasts. Clone20 osteoblast Shn3 3'UTR firefly luciferase, 24 h. inhibition, % at 12.5 µM. 360,000 tested, 0.52% active. AID 588674;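 active means mean inhibition of at least 75% with every replicate also reaching 75%; inconclusive means mean inhibition at least 75% but some replicate below; inactive means mean inhibition below 75%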
LGR2 antag: Drosophila LGR2 receptor signaling inhibition. AID 720647. inhibition, % at 9.99 µM. HEK293 LGR2, CRE-luciferase, bursicon-stimulated, 4 h. 380,000 tested, 0.35% active;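 active means drop in luminescence signal, shown as inhibition above about 50% in the replicate tests, limit read from the data, passing the limit was not always enough; inconclusive means probably only some replicates passing the limit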;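 further: agonist challenge used bursicon conditioned medium at about half maximal strength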
TRPM1 prom inh: inhibitors of MITF-driven TRPM1 promoter in melanoma cells; SK-MEL-5 TRPM1 promoter luciferase, 24 h; inhibition, % at 12.5 µM; 330,000 tested, 0.83% active; AID 488899;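 active means mean inhibition across replicates of 60% or more, whatever share of single replicates reaches that level; inconclusive means some that reach 60%, reason not given; inactive means mean inhibition across replicates below 60%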
PAX8 inh HTS: PAX8 transcriptional activity inhibition | 360,000 tested, 1.2% active | RMG-I TPO-luciferase reporter, SteadyGlo, 24 h | inhibition, % at 12.6 µM;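 active means mean replicate inhibition at least 60% with every replicate also reaching 60%; inconclusive means only one of the two criteria is met; inactive means mean below 60% and not all replicates reaching 60%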;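 further: luciferase light reporting Pax8 driven TPO promoter activity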
EWS-Fli inh: inhibitors of EWS/Fli oncoprotein transcriptional activity; A673 NR0B1-luciferase reporter, viability-normalised; AID 651661; 350,000 tested, 0.67% active; inhibition, % at 12.6 µM;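 active means mean inhibition of at least 50% after viability correction, with every replicate also passing that limit; inconclusive means mean reaches 50% but only one of two replicates passes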;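 further: firefly luciferase signal divided by Alamar Blue viability fluorescence both relative to DMSO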
EBV LMP1 NFkB: Epstein-Barr LMP1 NF-kappaB reporter inhibition; LMP1-induced NF-kappaB luciferase reporter cells, luminescence; 350,000 tested, 0.69% active; inhibition, % at 12.5 µM; AID 504558; in the data active means inhibition above about 41%; inconclusive means no clear call, values can overlap the other calls
A number is an active result; - = inactive; ? = inconclusive; . = no result given; ! = not confirmed by another sample. In the library only some 2.2% were active in any assay of this set; here they are far more common.

SMILES	Shn3 3UTR inh	LGR2 antag	TRPM1 prom inh	PAX8 inh HTS	EWS-Fli inh	EBV LMP1 NFkB
O=C(C1=C[C@H](c2csc3ccccc23)C[C@H](OCCCCO)O1)N1CCCCCCC1	.	.	.	-	-	.
O=C1c2cccc3c([N+](=O)[O-])ccc(c23)C(=O)N1O	-	-	-	-	-	-
O=c1c2ccccc2sc2ccc(C#CC3(O)CCCCC3)cc12	89	100	93	69	89	81
N#CC1=C(N)Oc2cc(N)ccc2C1c1ccccc1F (stereo unspecified)	-	-	-	-	54.5	-
Cc1cccc(OCc2nc(-c3cccnc3)no2)c1	-	-	-	92	-	-
O=C1CNC[C@H]2[C@H](c3ccc(C#CC4CCCC4)cc3)[C@@H](CO)N12	.	-	.	-	-	.
C[C@@H]1CCCCO[C@@H](CN(C)Cc2ccccc2)[C@H](C)CN([C@H](C)CO)C(=O)c2cc(NC(=O)Cc3ccccc3)ccc2O1	.	-	.	-	-	.
Cc1ccnc2c1ccc1c(C)ccnc12	90	.	77	.	.	84
O=c1oc2ccccc2cc1-c1ccc(O)cc1	-	.	-	-	-	-
CC(C)C(=O)Nc1ccc2c(c1)C(=O)N(C)[C@@H]1CC[C@H](CC(=O)NCc3cccc(F)c3)O[C@H]1CO2	.	-	.	-	-	.
CC1=C(CC(=O)O)c2cc(F)ccc2/C1=C/c1ccc(S(C)=O)cc1 (stereo unspecified)	-	-	-	-	-	-
COc1ccccc1-c1noc(CCCC(=O)NC2CCCC2)n1	-	-	-	-	-	-
CCC(NC(=O)Nc1nnc(C(F)(F)F)s1)(C(F)(F)F)C(F)(F)F	-	.	-	.	.	45.6
O=C(C1CCC1)N1CC[C@@H]2[C@H](CO)Nc3ccc(C#Cc4cccc(F)c4)cc3[C@@H]21	.	-	.	-	-	.
O=C(C(=O)c1cccnc1)c1cccnc1	-	-	-	-	-	-
CC(=O)Nc1ccc(Nc2nc(-c3c(C)nc4ccccn34)cs2)cc1	-	-	.	-	56.7	.
COc1ccc(CN(C)C[C@@H]2OCCCC[C@H](C)Oc3ccc(NC(=O)Nc4ccc(OC)cc4)cc3C(=O)N([C@@H](C)CO)C[C@@H]2C)cc1	.	-	.	-	-	.
C[C@H]1CN([C@@H](C)CO)C(=O)c2cc(-c3ccc(C#N)cc3)cnc2O[C@H]1CN(C)C(=O)CN(C)C	.	-	.	.	-	.
O=C(Nc1ccc(N2CCOCC2)cc1)c1cn2ccccc2n1	-	.	-	.	.	55
CCCC#Cc1ccc2c(c1)O[C@H](CN(C)Cc1cncnc1)[C@@H](C)CN([C@@H](C)CO)S2(=O)=O	.	-	.	.	-	.
COCCCNC(=O)c1ccc2c3c(onc13)-c1ccccc1C2=O	-	.	83	.	.	-
Cc1cc(C)cc(OCC(=O)Nc2ccc(N3CCCCC3)cc2)c1	-	-	-	-	-	-
C/C(=N\NC(=O)c1ccccc1-n1cccc1)c1ccccn1	93	-	.	71	-	-
COc1ccc(/C(N)=N/OC(=O)c2ccco2)cc1	-	69	-	-	-	-
COc1ccc(CNCCC(c2ccc(OC(C)C)cc2)C(C)C)cc1OC (stereo unspecified)	-	.	-	.	.	-
SMILES	Shn3 3UTR inh	LGR2 antag	TRPM1 prom inh	PAX8 inh HTS	EWS-Fli inh	EBV LMP1 NFkB
Nc1ncnc2c1ncn2C1O[C@H](CO)[C@@H](O)[C@@H]1O (stereo partly specified)	-	-	-	-	-	-
CC(C)NC(=O)Nc1cccc2c1O[C@@H](CN(C)Cc1ccc3c(c1)OCO3)[C@@H](C)CN([C@@H](C)CO)C2=O	.	-	.	-	-	.
Cc1ccc(C)c(-c2cc(C(=O)Nc3cccc(C(=O)O)c3)c3ccccc3n2)c1	-	-	-	83	-	-
CC1(C(=O)NCc2ccccc2)Cc2c(-c3ccc(C(N)=O)cc3)ccnc2O1 (stereo unspecified)	-	-	.	-	54	.
CN1C(=O)c2cc(NC(=O)c3cccc(Cl)c3)ccc2OC[C@H]2O[C@@H](CC(=O)NC3CCCCC3)CC[C@@H]21	.	-	.	.	-	.
N#C/C(=C\c1cccs1)C(=O)c1ccccc1Cl	.	-	.	64	-	.
CCSc1ncc(Cl)c(C(=O)Nc2ccc(S(=O)(=O)Nc3onc(C)c3C)cc2)n1	-	.	-	.	.	-
COc1ccc([Si](C)(C)[C@H]2[C@H](CCO)O[C@@]3(C(=O)N(Cc4ccccc4)c4ccc(N5CCC5=O)cc43)[C@@H]2C)cc1	.	.	.	110.0	-	.
O=C(O)C1C=CC(C(=O)O)c2ccccc21 (stereo unspecified)	-	-	.	93	-	-
Cc1ccc(C(=O)Nc2nnc(-c3ccc(C(C)(C)C)cc3)s2)cc1	-	.	-	.	.	56.8
Cc1ccc(S(=O)(=O)N(C)C[C@H]2OCCCC[C@H](C)Oc3ccc(NS(=O)(=O)c4ccc(Cl)cc4)cc3C(=O)N([C@H](C)CO)C[C@@H]2C)cc1	.	-	.	81.5	-	.
CC(=O)c1ccc(Nc2cc(C)nc3c(C)cc(C)cc23)cc1	-	99	-	-	-	-
C[C@@H]1CN([C@@H](C)CO)S(=O)(=O)c2ccc(C#Cc3ccc(F)cc3)cc2O[C@@H]1CN(C)C(=O)NC1CCCCC1	.	-	.	85	-	.
